KB-V1 cytotox – KB-V1 MDR subline cytotoxicity; KB-V1 MDR cells viability, CellTiter-Glo, 72 h; Potency, µM (highest dose often 46.1 µM), most hits filed as cytotoxic; 3.4% of 400,000 active; AID 1347076; note: nearly all actives have a fitted effect of over 60% in size
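Following 72 h at 37 degrees C with compound, KB-V1 cell viability was read by CellTiter-Glo luminescence, medium being phenol-red-free DMEM plus 10% FBS; concentration-response parameters came from normalized, curve-fitted qHTS data.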
HT1080NT lethal – kills 2HG-producing HT-1080-NT fibrosarcoma cells | HT-1080-NT fibrosarcoma viability, CellTiter-Glo ATP luminescence, 48 h | Potency, µM (series often up to 46.1 µM), most hits filed as cytotoxic | 1.6% of 360,000 active | AID 686970;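 note: NT is the 2HG producing partner of a matched IDH1 knockdown line; nearly all actives have a fitted effect of over 55% in size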
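Read-out is CellTiter-Glo luminescence after 10 minutes at room temperature, following 48 hours' compound treatment of HT-1080-NT cells (750 cells/well, RPMI, 5% FBS, 37 degrees C).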
DT40 TDP1 CPT – DT40-hTDP1 cell growth loss with CPT. Potency, µM (highest dose often 46.2 µM), usual class: inhibitors. AID 686979. 12% of 420,000 active. chicken DT40 Tdp1-/-;hTDP1 cells + 20 nM CPT, ATP luminescence, 48 h; note: nearly all actives have a fitted effect of over 55% in size
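Cell growth measured by CellTiter-Glo luminescence after a minimum 48 h, 37 C compound exposure with 20 nM CPT in Tdp1-knockout DT40 cells stably expressing hTDP1, seeded 400/well; qHTS titration format.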
HT1080 IDH1KD tx – kills HT-1080 cells with IDH1 knockdown | HT-1080 IDH1 knockdown viability, ATP luminescence, 48 h | Potency, µM (titrated, usually from 46.1 µM), hits mostly cytotoxic | 2% of 360,000 active | AID 686971
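Luminescent ATP read-out (CellTiter-Glo, 10 min at room temperature) after 48 h compound exposure at 37 °C gave viability of IDH1-knockdown HT-1080 cells. Activity was normalised to DMSO and cell-free wells, then fitted as concentration-response curves.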
KB-3-1 tox – KB-3-1 parental cell cytotoxicity; AID 1347075; Potency, µM (doses to about 46.1 µM), most hits filed as cytotoxic; KB-3-1 viability, CellTiter-Glo ATP luminescence, 72 h; 1.4% of 400,000 active; note: nearly all actives have a fitted effect of over 60% in size
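Cytotoxicity measured as CellTiter-Glo luminescence after 72 h at 37 C. Compound titrations were pinned onto drug-naive KB-3-1 parental adenocarcinoma cells grown in DMEM with 10% FBS, and normalized data fitted to concentration-response curves.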
TDP1 cell noCPT – qHTS for Inhibitors of human tyrosyl-DNA phosphodiesterase 1 (TDP1): qHTS in cells in absence of CPT | DT40 Tdp1-/- hTDP1 cells, no CPT, ATP luminescence, 48 h | 15% of 420,000 active | AID 686978, 2013 | Potency, µM (series often up to 46.2 µM), actives largely listed as inhibitors; note: nearly all actives have a fitted effect of over 55% in size
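Seeded 400 DT40-hTDP1 cells/well (vehicle DMSO, no 20 nM CPT); pinned compounds; ≥48 hr at 37 °C; CellTiter-Glo luminescence as viability measure.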
A number is an active result; - = inactive; ? = inconclusive; . = no result shown; [ ] = remark or other dose. A selection: hits, their analogues and other compounds. The true share with any hit is near 19%. Calls come from the whole dose curve; as a rule, active = well fitted curve in the direction sought with a large enough effect; inconclusive = small, poorly fitted or top-dose-only effect, or another doubt; inactive = no such curve, though single readings can be large; an effect the other way counts as inactive or inconclusive.

SMILES | KB-V1 cytotox | HT1080NT lethal | DT40 TDP1 CPT | HT1080 IDH1KD tx | KB-3-1 tox | TDP1 cell noCPT
CN(C)CCCN(C(=O)c1ccc2c(c1)OCCO2)c1nc2cc3c(cc2s1)OCO3 | - | - | ? | - | - | -
CCOc1ccc(CNC(=O)C2CCN(S(=O)(=O)c3cn(C)cn3)CC2)cc1 | . | . | - | . | . | -
CC(C)Cc1ccc(CN2C(C(C)C)C(=O)N(Cc3cn(CCC4OCCO4)nn3)CCS2(=O)=O)cc1 (configuration not stated) | - | - | ? | - | - | 18µM
CCc1cccc(NC(=O)Cn2nc(C)c3sc4ccccc4c3c2=O)c1 | - | . | - | . | - | -
CCCc1nc2scc(-c3ccccc3)c2c(=O)n1N | - | -[9.24 µM] | - | - | - | ?
Cc1ccc(Cc2nc3ccccc3nc2SCC(=O)N2CCCCC2C)cc1 (configuration not stated) | - | . | 14.6µM | . | ? | 23.1µM
Cc1ccc2[nH]c(CSc3nnc(C)s3)cc(=O)c2c1 | - | . | - | . | - | -
COc1ccc(NS(=O)(=O)c2ccc(NC(=S)NC(=O)C(C)C)cc2)cc1 | - | - | 18µM | - | - | 16µM
O=C(C1CCC(CNS(=O)(=O)c2cccs2)CC1)N1CCN(c2ccc(F)cc2)CC1 (configuration not stated) | - | - | ? | - | ? | 21µM
Cc1ccc(S(=O)(=O)N2CCC(C(=O)Nc3ccccc3N3CCCCC3)CC2)cc1C | ? | - | 18µM | - | - | ?
COc1cccc(C(=O)Nc2ccc(N3CCN(C(=O)c4cccs4)CC3)cc2)c1 | 2.31µM | ? | 2.31µM | 2.59µM | 5.17µM | 4.61µM
CC(=O)c1cccc(S(=O)(=O)NC2CCSc3ccccc32)c1 (configuration not stated) | - | - | ? | - | - | 11.6µM
CC(C)C(c1nnnn1C1CCCC1)N1c2ccccc2CC1C (configuration not stated) | 15µM | - | 21µM | - | - | 13µM
COc1ccc(Cl)cc1NC(=O)CSC1=Nc2ccccc2C2=NC(CC(=O)NC3CCCCC3)C(=O)N12 (configuration not stated) | - | . | 18µM | . | - | -
CCOc1ccc(NC(=O)N2CCN(c3nnc(C)c4c(C)n(-c5ccccc5)nc34)CC2)cc1 | - | . | - | . | - | -
CC1CCC2C(=O)N(c3ccc(NC4CCN(Cc5ccccc5)CC4)c([N+](=O)[O-])c3)C(=O)C2C1 (configuration not stated) | ? | - | ? | - | - | 16.4µM
C=CCN(CC=C)c1nc2ccccc2nc1C(C#N)C(=O)OCCOC (configuration not stated) | ? | - | 21µM | -[9.24 µM] | - | ?
Cc1cc(C)cc(NC(=O)Cc2noc3ccccc23)c1 | ? | . | - | . | ? | -
COc1cc(=O)n2c(c1C(=O)N(C)Cc1nccs1)CCN(Cc1ccc(F)c(F)c1)CC2 | . | . | ? | . | . | -
CCCNC(=O)CN1CCN(c2cc3ccccc3c(Cl)n2)CC1 | ? | - | ? | - | - | 16.4µM
O=C(COc1cccc2ccccc12)N/N=C/c1ccco1 | - | - | - | - | - | -
Cc1ccc(C(=O)NCC(=O)N2CCN(c3ccccc3O)CC2)s1 | - | - | - | - | - | 2.91µM
CCOC(=O)c1ccc(NC(=O)COc2cc(=O)n(CC)c3ccccc23)cc1 | - | - | - | - | - | -
Cc1noc(C)c1S(=O)(=O)N1CCCCC1c1cc(C(=O)Nc2cccc3c2CCCC3)no1 (configuration not stated) | - | - | ? | - | - | 21µM
Cc1cc(NC(=O)c2ccc(C(C)(C)C)cc2)no1 | - | - | - | - | - | ?
O=C(NCCCN1CCCC1=O)c1ccccc1OCc1ccc(Cl)cc1Cl | - | - | ? | - | - | ?
O=S(=O)(Nc1ccc(O)c(Sc2nc3ccccc3s2)c1)c1ccc(Cl)cc1 | 16µM | - | - | - | ? | -
Cc1ccc(Cl)cc1NC(=O)Nn1cnnc1 | ? | - | - | - | - | -

Screening data (PubChem BioAssay)
